Assay [1] deals with Voltage-gated inwardly rectifying potassium channel KCNH2 (Homo sapiens) (UniProt Q12809). Briefly: qHTS Assay for Small Molecule Inhibitors of the Human hERG Channel Activity (AID 588834).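 Note: lower thallium flux fluorescence means stronger hERG block; nearly all actives have a fitted effect of over 50% in size.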 Note: potency is the fitted concentration of half-maximal effect. The settings on record: U2OS BacMam hERG, FluxOR thallium flux fluorescence; series mostly up to 46.1 µM. The method in brief: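 Kinetic FDSS fluorescence; U2OS + hERG BacMam (~100 virus particles/cell); FluxOR Tl+ flux; ~10 min cpd; AC50 (Hill).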
Sequence of Voltage-gated inwardly rectifying potassium channel KCNH2 (Homo sapiens) (Q12809 whole entry, looked up): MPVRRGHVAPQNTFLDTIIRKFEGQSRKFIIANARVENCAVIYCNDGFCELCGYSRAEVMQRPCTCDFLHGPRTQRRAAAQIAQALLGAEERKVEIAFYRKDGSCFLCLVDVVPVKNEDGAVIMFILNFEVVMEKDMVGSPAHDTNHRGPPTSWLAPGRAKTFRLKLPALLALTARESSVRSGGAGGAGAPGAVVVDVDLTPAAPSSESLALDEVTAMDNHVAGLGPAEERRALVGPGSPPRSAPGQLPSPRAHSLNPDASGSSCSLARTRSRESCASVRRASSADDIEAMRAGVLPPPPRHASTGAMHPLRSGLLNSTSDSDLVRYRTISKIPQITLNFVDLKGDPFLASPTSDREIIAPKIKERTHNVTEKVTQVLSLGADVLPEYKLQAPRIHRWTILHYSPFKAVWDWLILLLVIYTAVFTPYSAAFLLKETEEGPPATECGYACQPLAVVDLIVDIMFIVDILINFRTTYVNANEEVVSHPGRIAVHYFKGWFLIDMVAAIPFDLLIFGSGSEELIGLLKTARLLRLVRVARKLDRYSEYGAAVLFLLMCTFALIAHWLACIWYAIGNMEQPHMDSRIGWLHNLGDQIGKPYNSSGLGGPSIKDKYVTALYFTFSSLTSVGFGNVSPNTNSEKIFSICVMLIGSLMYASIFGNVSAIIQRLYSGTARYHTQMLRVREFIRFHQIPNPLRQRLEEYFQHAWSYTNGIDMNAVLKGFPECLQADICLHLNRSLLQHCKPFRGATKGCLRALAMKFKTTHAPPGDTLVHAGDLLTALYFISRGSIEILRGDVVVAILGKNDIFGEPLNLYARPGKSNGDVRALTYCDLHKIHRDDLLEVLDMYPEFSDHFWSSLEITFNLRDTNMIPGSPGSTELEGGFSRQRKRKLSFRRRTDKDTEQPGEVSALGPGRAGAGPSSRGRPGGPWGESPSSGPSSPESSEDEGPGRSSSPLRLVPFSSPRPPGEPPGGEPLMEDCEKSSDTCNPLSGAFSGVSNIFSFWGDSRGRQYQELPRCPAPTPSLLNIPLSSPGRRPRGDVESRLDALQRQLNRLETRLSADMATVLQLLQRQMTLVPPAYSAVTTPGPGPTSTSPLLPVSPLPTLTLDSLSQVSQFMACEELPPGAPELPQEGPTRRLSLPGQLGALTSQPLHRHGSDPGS
(qHTS replaces the single test concentration by a dilution series.)

Assay [2] deals with Thyroid hormone receptor beta (Homo sapiens) (UniProt P10828). Briefly: qHTS assay for small molecule antagonists of thyroid hormone receptor beta signaling (AID 588547; active = well fitted inhibition curve with a large enough effect in the signal ratio, with a control signal flat, not every such curve was filed as active; the % refers to the signal ratio; note: potency is the fitted concentration of half-maximal effect;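 for activity change % (negative = inhibition): cells stimulated with 0.4 nM T3 agonist during compound exposure; % is set by controls: 0 for no effect and ±100 for the full control effect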). The conditions noted are these: TR-UAS-bla HEK293, beta-lactamase ratio, antagonist mode, 18 h. The method in brief:
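TR-UAS-bla GripTite HEK293 cells in 2% charcoal/dextran FBS medium were preincubated 4 h at 37 C, given compound (0.59 nM to 92 uM) plus 0.4 nM T3 (final) for 18 h, then CCF4 for 2 h at RT; Hill fit gave IC50.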

Assay [3] can be described thus: S16 Schwann cell viability assay (CellTiter-Glo assay) (AID 624031). Note: nearly all actives have a fitted effect of over 70% in size. Note: potency is the fitted concentration of half-maximal effect. The conditions noted are these: S16 rat Schwann cells viability, 24 h; series mostly up to 57.5 µM. In a few lines: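 Concentration-effect curves come from CellTiter-Glo luminescence of S16 rat Schwann cells after 24 h compound exposure. Each reading was normalized to DMSO wells (0%) and wells without cells, and curves were ranked by r2 and response magnitude.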

The nature of assay [4]: qHTS assay for small molecule agonists of the antioxidant response element (ARE) signaling pathway (AID 651741; active = well fitted activation curve with a large enough effect in the signal ratio; the % refers to the signal ratio; note: potency is the fitted concentration of half-maximal effect; for activation: % of control where 0% means no effect). The conditions noted are these: HepG2 ARE-bla reporter, beta-lactamase FRET ratio, 16 h; series mostly up to 96 µM. The method in brief:
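ARE-bla HepG2 cells (beta-lactamase reporter under ARE control) were plated at 2,000 cells/well, preincubated 5 h at 37 C/5% CO2, then treated with DMSO-dissolved compounds for 16 h at 37 C; LiveBLAzer B/G FRET substrate added, fluorescence read after 2 h at room temperature.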

Assay [5] can be described thus: qHTS assay for small molecule activators of the p53 signaling pathway (AID 651743; active = well fitted activation curve with a large enough effect in the signal ratio, not every such curve was filed as active; the % refers to the signal ratio; note: % of control where 0% means no effect). The settings on record: HCT-116 p53RE-bla, beta-lactamase FRET ratio, 16 h; stronger effect = higher value. The method in brief:
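p53RE-bla HCT-116 cells with a stably integrated beta-lactamase reporter under p53 response elements were plated, rested 5 hours at 37 C/5% CO2, then exposed to compounds in DMSO for 16 hours at 37 C. LiveBLAzer B/G FRET substrate was read after 2 hours at room temperature.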

Assay [6] addresses Luciferin 4-monooxygenase (Photinus pyralis) (UniProt P08659). Briefly: Biochemical firefly luciferase enzyme assay for NPC (AID 624030). Note: nearly all actives have a fitted effect of over 70% in size. Note: potency is the fitted concentration of half-maximal effect. The conditions noted are these: purified P. pyralis luciferase, luminescence, 5 min; series mostly up to 58.6 µM. The method in brief: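 Counter-screen for direct inhibition of the luciferase enzyme by approved-drug library compounds, run at 10 nM enzyme in 50 mM Tris acetate (final). Luminescence was read within 5 min of enzyme-buffer addition and normalized to PTC124 versus DMSO (0%).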

Assay [7] in a line: S16 Schwann cell PMP22 intronic element firefly luciferase assay (AID 624032).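 Note: plate controls were DMSO for no effect and PTC124 positive control mean for full effect; nearly all actives have a fitted effect of over 30% in size.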 The conditions noted are these: S16 rat Schwann cells, PMP22 element FLuc, 24 h; series mostly up to 57.5 µM. The method in brief: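 Rat S16 Schwann cells stably carrying a PMP22 intronic element-driven Fluc reporter were seeded overnight, then exposed to compounds for 24 h at 37 °C. Luminescence was normalized to PTC124 (positive control) and DMSO (0% activity).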

The nature of assay [8]: S16 Schwann cell PMP22 intronic element beta-lactamase assay (AID 624044; calls by dose curve;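 note: 0% = DMSO and -100% = potassium clavulanate positive control; nearly all actives have a fitted effect of over 15% in size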). The settings on record: S16 rat Schwann cells, PMP22 element beta-lactamase FRET, 24 h; series mostly up to 38.3 µM. The method in brief: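 Rat S16 Schwann cells with beta-Lac driven by a PMP22 intronic element, compound-treated 24 h at 37 °C. LiveBLAzer FRET B/G read: 460 nm normalized to potassium clavulanate vs DMSO; 535 nm FRET as viability; concentration-effect curves classified.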

Assay [9] can be described thus: qHTS of Trypanosoma Brucei Inhibitors: LOPAC Validation (AID 624147). Note: 0% is about no effect. The settings on record: purified enzyme assay, luminescence, 45 min; series mostly up to 57.5 µM. In a few lines: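 Assay buffer: 50 mM TEA pH 7.2, 100 mM KCl, 10 mM MgCl2, 0.05% BSA, 0.01% Tween-20. Pyruvate kinase from T. brucei plus substrate met compound, then ADP (130 uM final). Luminescence was read post 45 min RT.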

The target in assay [10] is Glucagon-like peptide 1 receptor (Homo sapiens) (UniProt P43220). Briefly: qHTS of GLP-1 Receptor Agonists: LOPAC Validation (AID 624148).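 Note: 0% is about no effect; higher luminescence signal means agonism.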 The conditions noted are these: GLP-1R agonist cell assay; series mostly up to 46.1 µM. The method in brief:
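HEK293 cells stably co-expressing a cAMP-responsive luciferase reporter and a hypersensitive GLP-1R were plated 12 h at 37 °C and exposed to compounds for 4-6 hr at 37 °C, 5% CO2. Luminescence was read 12 min after adding detection reagent.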

Assay [11] can be described thus: qHTS of Nrf2 Activators: LOPAC Validation (AID 624149). Note: 0% is about no effect. The settings on record: Nrf2/ARE reporter cell assay; series mostly up to 46.1 µM. The method in brief: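 ARE reporter activation measured in AREc32 firefly luciferase cells after 24 hr compound exposure; Steady-Glo luminescence.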
The nature of assay [12]: HTS Assay for Allosteric Antagonists of the Human D2 Dopamine Receptor: Hit Validation in HTRF (AID 624455).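 Note: stable D1 dopamine receptor cell line scored for blocking the D1 response; potency is the fitted concentration of half-maximal effect.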 The conditions noted are these: Cells stably expressing D1 dopamine receptor, inhibition mode; series mostly up to 46.1 µM. In a few lines:
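Signal from an HTRF read-out in D1-expressing stable cells gave hit activity as inhibition of the D1 response.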

Several values for one entry are separate records, joined by “and”; a condition that tells them apart may be missing. Equal entries are not always repeated. Values without a mark were called inactive. Inconclusive results are not listed. Activity calls are given as the source filed them. Unless noted, calls come from the whole dose curve; as a rule, active = well fitted curve in the direction sought with a large enough effect; inconclusive = small, poorly fitted or top-dose-only effect, or another doubt; inactive = no such curve, though single readings can be large; an effect the other way counts as inactive or inconclusive.

Sequence of Luciferin 4-monooxygenase (Photinus pyralis) (P08659 whole entry, looked up): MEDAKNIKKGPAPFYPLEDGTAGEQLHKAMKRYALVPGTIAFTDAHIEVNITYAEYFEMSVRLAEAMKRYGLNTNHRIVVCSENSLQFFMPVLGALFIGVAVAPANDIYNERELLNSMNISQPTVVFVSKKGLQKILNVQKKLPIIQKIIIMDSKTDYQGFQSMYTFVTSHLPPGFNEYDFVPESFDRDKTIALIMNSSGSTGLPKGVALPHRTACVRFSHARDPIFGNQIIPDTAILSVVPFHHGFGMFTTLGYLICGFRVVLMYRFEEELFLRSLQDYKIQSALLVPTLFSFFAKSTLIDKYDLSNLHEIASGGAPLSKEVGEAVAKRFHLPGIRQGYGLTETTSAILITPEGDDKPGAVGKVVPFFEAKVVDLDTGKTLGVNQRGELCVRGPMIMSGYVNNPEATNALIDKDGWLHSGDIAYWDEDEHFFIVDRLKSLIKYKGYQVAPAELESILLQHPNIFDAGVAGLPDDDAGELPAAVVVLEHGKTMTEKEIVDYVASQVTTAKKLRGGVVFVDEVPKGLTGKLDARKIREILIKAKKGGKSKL
Sequence of Thyroid hormone receptor beta (Homo sapiens) (P10828 whole entry, looked up): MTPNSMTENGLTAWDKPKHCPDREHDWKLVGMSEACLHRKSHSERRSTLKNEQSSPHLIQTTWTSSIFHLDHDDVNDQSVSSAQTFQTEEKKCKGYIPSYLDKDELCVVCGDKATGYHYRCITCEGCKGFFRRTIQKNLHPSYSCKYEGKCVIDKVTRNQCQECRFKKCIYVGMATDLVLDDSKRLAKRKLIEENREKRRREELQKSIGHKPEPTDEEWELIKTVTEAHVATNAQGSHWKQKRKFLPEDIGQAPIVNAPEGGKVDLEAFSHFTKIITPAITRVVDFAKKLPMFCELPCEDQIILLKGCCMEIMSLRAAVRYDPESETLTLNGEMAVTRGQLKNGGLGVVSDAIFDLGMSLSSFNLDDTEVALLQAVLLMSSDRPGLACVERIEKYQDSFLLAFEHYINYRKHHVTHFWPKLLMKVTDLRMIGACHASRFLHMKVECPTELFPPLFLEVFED
Sequence of Glucagon-like peptide 1 receptor (Homo sapiens) (P43220 whole entry, looked up): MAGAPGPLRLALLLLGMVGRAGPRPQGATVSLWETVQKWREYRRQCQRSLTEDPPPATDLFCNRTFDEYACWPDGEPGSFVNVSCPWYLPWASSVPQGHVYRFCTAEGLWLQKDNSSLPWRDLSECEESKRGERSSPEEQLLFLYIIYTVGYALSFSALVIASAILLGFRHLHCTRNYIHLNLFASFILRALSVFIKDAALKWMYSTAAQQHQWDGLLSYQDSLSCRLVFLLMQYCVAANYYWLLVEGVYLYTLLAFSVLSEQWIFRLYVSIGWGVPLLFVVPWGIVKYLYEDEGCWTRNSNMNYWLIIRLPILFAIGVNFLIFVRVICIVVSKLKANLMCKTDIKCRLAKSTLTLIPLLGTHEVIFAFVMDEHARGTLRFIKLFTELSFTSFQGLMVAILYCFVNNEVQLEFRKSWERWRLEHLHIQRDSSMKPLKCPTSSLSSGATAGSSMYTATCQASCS

With `Cn1c(=O)c2c(ncn2CC(O)CO)n(C)c1=O` (configuration not stated), the Potency result in assay [1] is “inactive”.
Regarding `C[C@@H]1C[C@H]2[C@@H]3CCC4=CC(=O)C=C[C@]4(C)[C@@]3(Cl)[C@@H](O)C[C@]2(C)[C@@]1(OC(=O)c1ccco1)C(=O)CCl`, the Potency in assay [1] was 5.01 µM (active).
Consider `C[C@@H](CN1CC(=O)NC(=O)C1)N1CC(=O)NC(=O)C1`, for which the Potency entry in assay [1] was “inactive”.
Regarding `Cc1cc(NS(=O)(=O)c2ccc(N)cc2)no1`, in assay [2], the activity change % (negative = inhibition) was -2.53%. For the same compound, the Potency result in [3] and in assay [4] was “inactive” in each case. In addition, the activation in [5] is -3.47%.
As for `Cc1nnc(NS(=O)(=O)c2ccc(N)cc2)s1`, the activity change % (negative = inhibition) in assay [2] is -6.41%. The Potency entry in [6], in [3], in [7] and in [4] was “inactive” in each case. In addition, in [5], the activation was -1.27%.
In the case of `S=P(N1CC1)(N1CC1)N1CC1`, the activity change % (negative = inhibition) in [2] was -0.913%. The Potency result in assay [6], in [3] and in [8] was “inactive” in each case. Also, the activation in assay [5] was 23.1%.
`NS(=O)(=O)c1cc2c(cc1Cl)NC(C(Cl)Cl)NS2(=O)=O` (configuration not stated): in [1], the Potency result was “inactive”.
As to `CCc1cc(C(N)=S)ccn1`, the activity change % (negative = inhibition) in assay [2] is 7%. Also, the Potency result in assay [1], in assay [6], in assay [7], in assay [8] and in assay [4] was “inactive” each time. The activation in [5] was -0.635% and 1.18%.
Turning to `CNNCc1ccc(C(=O)NC(C)C)cc1`, the Potency entry in assay [1] and in [6] was “inactive” each time.
For the compound `CCC(=O)O[C@]1(C(=O)CCl)[C@@H](C)C[C@H]2[C@@H]3CCC4=CC(=O)C=C[C@]4(C)[C@@]3(F)[C@@H](O)C[C@@]21C`, in [1], the Potency entry is “inactive”.
In the case of `OC(Cn1cncn1)(Cn1cncn1)c1ccc(F)cc1F`, the activity change % (negative = inhibition) in [2] was -14.2%. The Potency entry in [1], in assay [6], in assay [3] and in assay [8] was “inactive” in each case. For the same compound, the activation in [5] was -0.436%.
For the compound `COc1ccc2cc3[n+](cc2c1OC)CCc1cc2c(cc1-3)OCO2`, the activity change % (negative = inhibition) in assay [2] is -20.8%. Further, the Potency entry in assay [1], in assay [6] and in assay [3] was “inactive” throughout. Also, in [4], the Potency is 33.5 µM (active). Moreover, the activation in assay [5] was 9.7%.
Take `CN(C)CCc1c[nH]c2ccc(C[C@H]3COC(=O)N3)cc12`: the Potency entry in assay [1] is “inactive”.
With `CC(=O)Oc1ccccc1C(=O)Nc1ncc([N+](=O)[O-])s1`, in [1], the Potency entry is “inactive”.
Regarding `CN(C)c1ccc(C(=C2C=CC(=[N+](C)C)C=C2)c2ccc(N(C)C)cc2)cc1`, the Potency in assay [2] is 28.2 µM (active); in assay [1] it was 10 µM (active) and 12.6 µM (active); in assay [6] it was 12.8 µM (active); in assay [3] it was 9.07 µM (active).
Turning to `Cc1ccnc2c1NC(=O)c1cccnc1N2C1CC1`, in assay [2], the activity change % (negative = inhibition) is -3.97%. In addition, the Potency entry in assay [6], in assay [3], in [7] and in assay [4] was “inactive” each time. Besides, the activation in [5] is -7.19%.
Regarding `CC(=O)CC(c1ccccc1)c1c(O)c2ccccc2oc1=O` (configuration not stated), the activity change % (negative = inhibition) in assay [2] was 9.03%. For the same compound, in assay [6], the Potency entry is “inactive”.
For the compound `CCCc1nc(C)c2c(=O)[nH]c(-c3cc(S(=O)(=O)N4CCN(CC)CC4)ccc3OCC)nn12`, the Potency result in assay [1] and in assay [6] was “inactive” throughout.
In the case of `COc1ccccc1OCC(O)COC(N)=O` (configuration not stated), the Potency entry in assay [1] is “inactive”.
For `CC(=O)[C@H]1CC[C@H]2[C@@H]3CC=C4C[C@@H](O)CC[C@]4(C)[C@H]3CC[C@]12C`, the Potency entry in [1] is “inactive”.
Consider `Cc1onc(-c2ccccc2Cl)c1C(=O)N[C@@H]1C(=O)N2[C@@H]1SC(C)(C)[C@@H]2C(=O)O`, for which the Potency entry in assay [1] was “inactive”.
Regarding `CC1=NN(c2ccccc2)C(=O)C1`, the activity change % (negative = inhibition) in assay [2] was -16% and 3.19%. In addition, the Potency result in [6], in assay [3] and in assay [8] was “inactive” each time. For the same compound, the activation in [5] is -1.06% and 1.05%.
As for `C[C@]12C=CC(=O)C=C1CC[C@@H]1[C@@H]2C(=O)C[C@@]2(C)[C@H]1CC[C@]2(O)C(=O)CO`, the activity change % (negative = inhibition) in assay [2] is -0.0632%. The Potency entry in assay [6], in [3] and in [8] was “inactive” each time.
With `Cc1ncc([N+](=O)[O-])n1CCO`, the activity change % (negative = inhibition) in assay [2] was -13.7%. Further, the Potency result in [1], in [6], in assay [3] and in assay [4] was “inactive” each time. In addition, in [5], the activation was -1.78%.
Consider `NNC(=O)c1ccncc1`, for which, in assay [2], the activity change % (negative = inhibition) was 10.5%. Further, the Potency entry in assay [6] and in assay [4] was “inactive” each time. Besides, in assay [5], the activation was 0.245%.
Regarding `CC(C)(C)NC(=O)[C@H]1CC[C@H]2[C@@H]3CC[C@H]4NC(=O)C=C[C@]4(C)[C@H]3CC[C@]12C`, the Potency result in [1] is “inactive”.
`N[C@@H](Cc1ccc(O)c(O)c1)C(=O)O`: the activity change % (negative = inhibition) in [2] is -11.9%. For the same compound, the Potency result in [8] is “inactive”. The compound was classed as inactive in assay [9], in [10] and in [11]. Further, the Potency in [12] is 8.2 µM (active).
For `O=C(N[C@H](CO)[C@H](O)c1ccc([N+](=O)[O-])cc1)C(Cl)Cl`, the activity change % (negative = inhibition) in [2] is 0.142% and 20.5%. The Potency entry in assay [6] and in assay [4] was “inactive” throughout. Moreover, the activation in assay [5] was 0.234% and 2.8%.
For the compound `O=C(O)c1cc(=O)[nH]c(=O)[nH]1`, the activity change % (negative = inhibition) in assay [2] was 1.95%. Also, the Potency entry in assay [6], in [3], in assay [7] and in [4] was “inactive” throughout. Also, in assay [5], the activation is -1.01%.
For `CCC(=O)O[C@]1(C(=O)SCF)[C@H](C)C[C@H]2[C@@H]3C[C@H](F)C4=CC(=O)C=C[C@]4(C)[C@@]3(F)[C@@H](O)C[C@@]21C`, the Potency result in assay [1] was “inactive”.

The values are drawn from PubChem BioAssay (NCATS).
